Source: PubChem BioAssay (NCI)
The panel holds about 83,000 compounds, 20% with a hit somewhere; the sample as a whole holds those more often.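 A percent growth of 40 corresponds to 60% growth inhibition; 0 means no net growth; -100 means all cells died. Active threshold: below 10.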 Active and inactive are the calls of the source.

The compounds below were run on NCI/ADR-RES ovarian (assay: NCI-60 one-dose screen, 48 h (100 = growth as untreated, 0 = no growth, -100 = all killed)). Details: 10 µM unless noted.
For Fc1ccc(C2=NN(c3ccccc3)C(c3sc(N(CCCl)CCCl)nc3Cl)C2)cc1 (configuration not stated), the growth was 92.3% (inactive). In the case of CC[C@H](C)[C@H](NC(=O)Nc1ccccc1)C(=O)N(C)[C@H](C[C@@H](OC(C)=O)c1nc(C(=O)N[C@@H](Cc2ccccc2)C[C@H](C)C(=O)OC)cs1)C(C)C, the growth is reported as 59.1% (inactive). For c1ccc(CCN2CCCCC2Cc2ccccc2)cc1 (configuration not stated), the growth was 87.8% (inactive). CC(=O)O[C@H]1CCC2(C)C(=CCC3C2CCC2(C)/C(=N/OC(=O)c4ccc(N(CCCl)CCCl)cc4)CCC32)C1 (some centres not stated) was tested, and the growth was 44% (inactive). In the case of O=C(N/N=C/c1ccc(N(CCCl)CCCl)cc1)c1cc(=O)[nH]c(=O)[nH]1, the growth is reported as 108% (inactive). O=[As]c1ccc(C(=O)c2ccc(Oc3ccccc3)cc2)cc1 (configuration not stated) was tested, and the growth was -52.4% (active). O=[N+]([O-])c1cc([N+](=O)[O-])c(Cl)c(Cl)c1Cl was tested, and the growth was 21.4% (inactive). Cc1cc(NC(=O)NCCOc2ccc(N3C(N)=NC(N)=NC3(C)C)cc2Cl)ccc1S(=O)(=O)F was tested, and the growth was 102% (inactive). In the case of COc1ccc2c(c1)NC1=C(C(=O)OC1)C2c1cc(OC)c(OC)c(OC)c1 (configuration not stated), the growth is reported as -34.5% (active). C=CCc1ccc(OC(=O)Cc2ccccc2)c(OC)c1 was tested, and the growth was 105% (inactive). With CC(C)(O)/C=C/C(=O)[C@](C)(O)[C@H]1[C@H](O)C[C@@]2(C)[C@@H]3CC=C4[C@@H](C=C(O)C(=O)C4(C)C)[C@]3(C)C(=O)C[C@]12C the growth was 12.2% (inactive). In the case of C[C@]12CCc3sc(-c4ccc(Cl)cc4)nc3C1=CC[C@@H]1[C@@H]2CC[C@]2(C)C(=O)CC[C@@H]12, the growth is reported as 81.6% (inactive). In the case of C=CCC1(CC)C(=O)NC(=S)NC1=O, the growth is reported as 104% (inactive). NC(Cc1ccc2c(c1)OCO2)c1ccc2c(c1)OCO2 (configuration not stated) was tested, and the growth was 107% (inactive). O=C(CF)N(O)c1ccc(/C=C/c2ccccc2)cc1 was tested, and the growth was 44.1% (inactive). In the case of COc1ccc(/C=C(/C(=O)N2CCCC2)c2cc(OC)c(OC)c(OC)c2)cc1N, the growth is reported as 68.2% (inactive). With Nc1nc(N)c(-c2ccc(Cl)c(Cl)c2)c(/C=C/c2ccc(S(=O)(=O)F)cc2)n1 the growth was 105% (inactive). For Nc1c(Br)cc([N+](=O)[O-])cc1[N+](=O)[O-], the growth was 105% (inactive). With Oc1ccc(O)c2c1C1(Cl)C(Cl)=C(Cl)C2(Cl)C1(Cl)Cl the growth was 40.5% (inactive). With CN(C)P1(N(C)C)=NP(N(C)C)(N(C)C)=NP(N(C)C)(N(C)C)=N1 the growth was 107% (inactive). For CCCCNCCc1ccccn1, the growth was 105% (inactive). For CNC(=O)Oc1cccc(OC)c1, the growth was 106% (inactive). In the case of NC(=O)SCC(=O)Nc1ccc([As](=O)(O)O)cc1, the growth is reported as 86.4% (inactive). In the case of C[C@]12CC[C@H]3[C@@H](C[C@@H]4N=C(c5ccc(O)cc5)S[C@@]45C[C@H](O)CC[C@]35C)[C@@H]1CC[C@@H]2O, the growth is reported as 76.8% (inactive). In the case of CC1(C)N=C(N)N=C(N)N1c1ccc(CCCCc2ccc(S(=O)(=O)F)cc2)cc1, the growth is reported as 113% (inactive). In the case of Nc1c(Br)cc2c3c(cccc13)-c1ccccc1-2, the growth is reported as 83.4% (inactive). For COc1cc2c(cc1OC)CN(C)C(C)C2 (configuration not stated), the growth was 101% (inactive). With CC(C)C1c2ccc(O)cc2Oc2nc(N)c(C#N)c(N)c21 (configuration not stated) the growth was 102% (inactive). For c1ccc2nc(OCCN3CC3)ccc2c1, the growth was 89.2% (inactive). For CC1(C)N=C(N)N=C(N)N1c1ccc(CNC(=O)Nc2ccc(S(=O)(=O)F)c(Cl)c2)c(Cl)c1, the growth was 103% (inactive). For c1ccc(-c2ccc3ccccc3[o+]2)cc1, the growth was 92.5% (inactive). In the case of CSc1ccccc1NP1(=O)OCC(C)([N+](=O)[O-])CO1 (configuration not stated), the growth is reported as 109% (inactive). With CC1COC(=O)C1 (configuration not stated) the growth was 106% (inactive). In the case of C[CH2][Pb]([CH2]C)([CH2]C)[O]C(=O)COc1ccccc1, the growth is reported as 2.79% (active). With COc1ccc(/C=C\c2cc(OC)c(OC)c(OC)c2)cc1N/C=C\C(=O)c1c[nH]c2ccccc12 the growth was 0.644% (active). For CCCC(C)(C)c1ccc2c(c1)OC(C)(C)[C@@H]1CC=C(C)C[C@@H]21, the growth was 98.9% (inactive). OC1(c2ccc(Cl)cc2Cl)c2ccccc2C2=NCCN21 (configuration not stated) was tested, and the growth was 96.3% (inactive). With CC1(CF)NC(=O)NC1=O (configuration not stated) the growth was 107% (inactive). With O=C(Nc1ccc(S(=O)(=O)F)cc1)Oc1ccccc1 the growth was 103% (inactive).

Each compound was assayed on T-47D breast in the same assay as above. Details: 10 µM unless noted.
Fc1ccc(C2=NN(c3ccccc3)C(c3sc(N(CCCl)CCCl)nc3Cl)C2)cc1 (configuration not stated) was tested, and the growth was 61.5% (inactive). CC[C@H](C)[C@H](NC(=O)Nc1ccccc1)C(=O)N(C)[C@H](C[C@@H](OC(C)=O)c1nc(C(=O)N[C@@H](Cc2ccccc2)C[C@H](C)C(=O)OC)cs1)C(C)C was tested, and the growth was 61.6% (inactive). With c1ccc(CCN2CCCCC2Cc2ccccc2)cc1 (configuration not stated) the growth was 86.2% (inactive). In the case of CC(=O)O[C@H]1CCC2(C)C(=CCC3C2CCC2(C)/C(=N/OC(=O)c4ccc(N(CCCl)CCCl)cc4)CCC32)C1 (some centres not stated), the growth is reported as 17.7% (inactive). In the case of O=[As]c1ccc(C(=O)c2ccc(Oc3ccccc3)cc2)cc1 (configuration not stated), the growth is reported as -47.2% (active). With O=[N+]([O-])c1cc([N+](=O)[O-])c(Cl)c(Cl)c1Cl the growth was -27.9% (active). In the case of Cc1cc(NC(=O)NCCOc2ccc(N3C(N)=NC(N)=NC3(C)C)cc2Cl)ccc1S(=O)(=O)F, the growth is reported as 50% (inactive). In the case of COc1ccc2c(c1)NC1=C(C(=O)OC1)C2c1cc(OC)c(OC)c(OC)c1 (configuration not stated), the growth is reported as 25.1% (inactive). With C=CCc1ccc(OC(=O)Cc2ccccc2)c(OC)c1 the growth was 106% (inactive). CC(C)(O)/C=C/C(=O)[C@](C)(O)[C@H]1[C@H](O)C[C@@]2(C)[C@@H]3CC=C4[C@@H](C=C(O)C(=O)C4(C)C)[C@]3(C)C(=O)C[C@]12C was tested, and the growth was -15.3% (active). With C[C@]12CCc3sc(-c4ccc(Cl)cc4)nc3C1=CC[C@@H]1[C@@H]2CC[C@]2(C)C(=O)CC[C@@H]12 the growth was 66.2% (inactive). C=CCC1(CC)C(=O)NC(=S)NC1=O was tested, and the growth was 100% (inactive). For NC(Cc1ccc2c(c1)OCO2)c1ccc2c(c1)OCO2 (configuration not stated), the growth was 113% (inactive). For O=C(CF)N(O)c1ccc(/C=C/c2ccccc2)cc1, the growth was 26% (inactive). COc1ccc(/C=C(/C(=O)N2CCCC2)c2cc(OC)c(OC)c(OC)c2)cc1N was tested, and the growth was 37.8% (inactive). For Nc1nc(N)c(-c2ccc(Cl)c(Cl)c2)c(/C=C/c2ccc(S(=O)(=O)F)cc2)n1, the growth was 96.1% (inactive). Nc1c(Br)cc([N+](=O)[O-])cc1[N+](=O)[O-] was tested, and the growth was 107% (inactive). For Oc1ccc(O)c2c1C1(Cl)C(Cl)=C(Cl)C2(Cl)C1(Cl)Cl, the growth was 19.4% (inactive). In the case of CN(C)P1(N(C)C)=NP(N(C)C)(N(C)C)=NP(N(C)C)(N(C)C)=N1, the growth is reported as 103% (inactive). With CCCCNCCc1ccccn1 the growth was 97.2% (inactive). In the case of CNC(=O)Oc1cccc(OC)c1, the growth is reported as 108% (inactive). With C=C=[CH][Sn]([c]1ccccc1)([c]1ccccc1)[c]1ccccc1 the growth was -36.7% (active). In the case of NC(=O)SCC(=O)Nc1ccc([As](=O)(O)O)cc1, the growth is reported as 112% (inactive). C[C@]12CC[C@H]3[C@@H](C[C@@H]4N=C(c5ccc(O)cc5)S[C@@]45C[C@H](O)CC[C@]35C)[C@@H]1CC[C@@H]2O was tested, and the growth was 67.7% (inactive). CC1(C)N=C(N)N=C(N)N1c1ccc(CCCCc2ccc(S(=O)(=O)F)cc2)cc1 was tested, and the growth was 16.6% (inactive). In the case of Nc1c(Br)cc2c3c(cccc13)-c1ccccc1-2, the growth is reported as 38.6% (inactive). For COc1cc2c(cc1OC)CN(C)C(C)C2 (configuration not stated), the growth was 97.3% (inactive). For CC(C)C1c2ccc(O)cc2Oc2nc(N)c(C#N)c(N)c21 (configuration not stated), the growth was 87.5% (inactive). With c1ccc2nc(OCCN3CC3)ccc2c1 the growth was 80.3% (inactive). For CC1(C)N=C(N)N=C(N)N1c1ccc(CNC(=O)Nc2ccc(S(=O)(=O)F)c(Cl)c2)c(Cl)c1, the growth was 60.3% (inactive). For c1ccc(-c2ccc3ccccc3[o+]2)cc1, the growth was 75.6% (inactive). In the case of CSc1ccccc1NP1(=O)OCC(C)([N+](=O)[O-])CO1 (configuration not stated), the growth is reported as 96% (inactive). In the case of CC1COC(=O)C1 (configuration not stated), the growth is reported as 95.5% (inactive). C[CH2][Pb]([CH2]C)([CH2]C)[O]C(=O)COc1ccccc1 was tested, and the growth was 17.2% (inactive). With COc1ccc(/C=C\c2cc(OC)c(OC)c(OC)c2)cc1N/C=C\C(=O)c1c[nH]c2ccccc12 the growth was 81.7% (inactive). For CCCC(C)(C)c1ccc2c(c1)OC(C)(C)[C@@H]1CC=C(C)C[C@@H]21, the growth was 97.2% (inactive). In the case of OC1(c2ccc(Cl)cc2Cl)c2ccccc2C2=NCCN21 (configuration not stated), the growth is reported as 93.3% (inactive). In the case of O=C(Nc1ccc(S(=O)(=O)F)cc1)Oc1ccccc1, the growth is reported as 95.9% (inactive).
